# Source: PubChem
# This is a sample that favours compounds with a hit; in the whole collection about 19% have one here.
# TDP1 cell noCPT: qHTS for Inhibitors of human tyrosyl-DNA phosphodiesterase 1 (TDP1): qHTS in cells in absence of CPT; DT40 Tdp1-/- hTDP1 cells, no CPT, ATP luminescence, 48 h; Potency, µM (highest dose often 46.2 µM), without a hit: top-dose activity change, negative = growth inhibition, actives largely listed as inhibitors; hit rate 15% among 420,000; further: potency means the concentration at half of the fitted maximal effect; nearly all actives have a fitted effect of over 55% in size
#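 DT40 Tdp1-/-;hTDP1 cells, no CPT (DMSO vehicle only), 400 cells/well; compounds pin-transferred; ≥48 hr, 37 °C; CellTiter-Glo 30 min RT dark, luminescence read.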
# DT40 TDP1 CPT: DT40-hTDP1 cell growth loss with CPT; Potency, µM (top dose mostly 46.2 µM), without a hit: at the highest dose activity change, negative = growth inhibition, hits mostly inhibitors; AID 686979; chicken DT40 Tdp1-/-;hTDP1 cells + 20 nM CPT, ATP luminescence, 48 h; hit rate 12% among 420,000; further: potency means the concentration at half of the fitted maximal effect; nearly all actives have a fitted effect of over 55% in size
#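 Chicken DT40 Tdp1-/- cells stably complemented with human TDP1 were seeded at 400 cells/well in medium containing 20 nM camptothecin, exposed to pin-transferred compounds, and grown at 37 °C for at least 48 hr. Viability was read as ATP luminescence.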
# HT1080 IDH1KD tx: kills HT-1080 cells with IDH1 knockdown; HT-1080 IDH1 knockdown viability, ATP luminescence, 48 h; Potency, µM (series often up to 46.1 µM), for inactives: at the highest dose activity, negative = toxicity, most hits filed as cytotoxic; hit rate 2% among 360,000;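 further: potency means the concentration at half of the fitted maximal effect; 0% = DMSO wells and -100% = cell-free medium wells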
#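 In this qHTS, HT-1080 cells depleted of IDH1 are exposed for 48 h at 37 °C to compound titrations. Toxicity is scored from CellTiter-Glo luminescence, with DMSO as full viability and medium alone as none.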
# HT1080-NT tox: kills 2HG-producing HT-1080-NT fibrosarcoma cells; HT-1080-NT fibrosarcoma viability, CellTiter-Glo ATP luminescence, 48 h; Potency, µM (doses to about 46.1 µM), inactives show top-dose activity, negative = less viability, hits mostly cytotoxic; hit rate 1.6% among 360,000; AID 686970;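 further: NT is the 2HG producing partner of a matched IDH1 knockdown line; potency means the concentration at half of the fitted maximal effect; 0% = DMSO-treated cells and -100% = media-only wells without cells; nearly all actives have a fitted effect of over 55% in size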
#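 Fibrosarcoma NT cells, 750 per well in 5% FBS RPMI, were exposed to compound for 48 hours. Viability: CellTiter-Glo luminescence.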
# IL1B secr inh: inflammasome signaling inhibition, IL-1 beta readout; THP-1 LPS/ATP IL-1B secretion, AlphaLISA, 16 h; stronger effect = lower value; activity change, % at 57.5 µM; hit rate 4.7% among 360,000; in the data active means activity change below about -50%; inconclusive means mostly about -30% to -49%
#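 Secreted IL-1B measured by AlphaLISA bead assay after 16 h compound exposure of THP-1 cells; compounds (final up to 57.5 uM) added 1 h before LPS (250 ng/mL) and ATP (1.25 mM) stimulation; lower signal means less secretion.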
# ELG1 repair inh: blocks ELG1-dependent DNA repair in HEK293T cells; HEK293T ELG1-luciferase reporter, luminescence, 16 h; DNA damage induced by 5-fluorouridine; hit rate 2.3% among 330,000; Potency, µM (top dose mostly 46.1 µM), inactives show at the top dose activity change, negative = inhibition, actives largely listed as inhibitors; further: potency means the concentration at half of the fitted maximal effect; nearly all actives have a fitted effect of over 55% in size
#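 HEK293T cells expressing luciferase-tagged ELG1 (2,000/well) received 5-Fluorouridine plus compound or DMSO for 16 hr at 37 °C. Luciferase was read by ONE-Glo luminescence after 30 min at room temperature.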
# * = called active by the depositor; ? = inconclusive; . = no result shown; [ ] = dose if it differs, or a comment. Unless noted, the call rests on the fitted dose curve; in most records, active means well fitted curve in the direction sought with a large enough effect; inconclusive means small, poorly fitted or top-dose-only effect, or another doubt; inactive means no such curve, though single readings can be large; an effect the other way counts as inactive or inconclusive. Unless noted, on the % scale 0 is the no-effect control and ±100 the full control effect.
SMILES,TDP1 cell noCPT,DT40 TDP1 CPT,HT1080 IDH1KD tx,HT1080-NT tox,IL1B secr inh,ELG1 repair inh
COC(=O)c1ccc(CNc2ccc(C(C)=O)cc2)cc1,14.6µM*,?,-6.8%,-0.2%,0.0,.
COc1ccccc1CN1CC[C@@]2(CCCN(C(=O)c3cnccn3)C2)C1,-12.8%,1.2%,.,.,.,.
O=C(NCCOc1ccccc1Cl)c1ccc2c(c1)S(=O)(=O)c1cc(Cl)ccc1C2=O,-27.1%,?,1.1%,9.9%,22.6,-29.9%
CCNC(=O)C1(C)CCCN1C(=O)c1c(F)cccc1F (stereo unspecified),-12.5%,-29.7%,8.5%,25.8%,0.0,.
COc1ccc(-c2nn(-c3ccccc3)cc2CNC(C)Cn2cncn2)c(F)c1 (stereo unspecified),1.2%,?,4.0%,-1.3%,16.7,?
COc1ccc(NC(=O)CN(c2ccc([N+](=O)[O-])cc2)S(=O)(=O)c2ccccc2)c(OC)c1,?,?,-15.3%,2.3%,-0.8,-17.5%
CCCCNc1c(-c2ccc(F)cc2)nc2nc(C)cc(C)n12,?,?,-19.8%,-28.7%,15.8,.
COc1cccc(/C=C/c2nc(C#N)c(N3CCCCC3)o2)c1,23.1µM*,20.6µM*,.,.,.,.
CC(C)(O)C#Cc1ccc(N2C(c3ccsc3)=Cc3ccc(F)cc3C2c2c[nH]c3ccc(C#N)cc23)cc1 (stereo unspecified),?,5.17µM*,23.1µM*,?,-17.5,.
CC(=O)Nc1cccc(-c2nnc(SCC(=O)c3cc([N+](=O)[O-])ccc3Br)o2)c1,5.17µM*,5.17µM*,.,.,.,.
CCOC(=O)[C@@H]1[C@H]2COc3cc(OC)ccc3[C@H]2N2C(=O)N(c3ccc(C)cc3)C(=O)[C@@]12C,?,?,15.4%,?,-18.4,14.8%
COc1cc2c(cc1OC)CN(Cc1cc(=O)oc3c(C)c(C)ccc13)CC2,20.6µM*,?,11.1%,20.6%,-10.9,-36.6%
COC(=O)c1cccc(NS(=O)(=O)c2ccc(OC)cc2)c1C,6.51µM*,5.17µM*,-22.6%[9.24 µM],11.6µM*,33.4,?
COc1cccc(-c2cnc3c(NC=O)cc(-c4ccccc4Oc4ccccc4)cn23)c1,?,?,?,?,11.3,.
Nc1c(NCCN2CCCCC2)c2ccccc2oc1=O,16.4µM*,14.6µM*,-0.7%,-8.9%,10.6,3.0%
COc1ccccc1NC(=O)Nc1nc(C(C)(C)C)cs1,-22.9%,16.4µM*,-27.8%,?,-83.1*,-6.2%
CC(C)C(C)NC(=O)COc1ccc(OCc2ccccc2)cc1 (stereo unspecified),?,?,-2.5%,-5.7%,23.2,-2.9%
COC(=O)[C@]12CCCCC=C1N(Cc1ccc(Cl)cc1Cl)C(=O)[C@H](CC(=O)NCc1ccccc1)C2,?,?,-29.8%,-28.3%,-17.8,.
COc1ccc(N(CC(=O)NCc2ccncc2)S(=O)(=O)c2ccc(C)c([N+](=O)[O-])c2)cc1,10.9%,?,-10.5%,-5.3%,-5.0,-3.4%
COC(=O)c1cc(NC(=O)c2c(-c3c(Cl)cccc3Cl)noc2C)ccc1N1CCOCC1,-23.3%,-24.4%,-1.0%,5.3%,3.5,-8.2%
COc1ccc(-n2c(=O)[nH]cc(C(=O)Nc3ccc4c(c3)OCCO4)c2=O)cc1OC,-2.9%,-16.4%,0.4%,10.9%,-10.0,1.6%
C/C(=N/NC(=O)CNC(=O)c1cccs1)c1ccco1,-1.5%,13.2%,13.5%,19.3%,3.7,7.5%
O=C(Nc1ccc(Cl)cc1)c1nc[nH]c1C(=O)Nc1ccccc1F,14.6µM*,?,24.4%,2.4%,-15.5,.
CCOC(=O)c1ccc(-c2ccc(N3C(c4ccsc4)=Cc4ccc(F)cc4C3c3c[nH]c4ccc(C#N)cc34)cc2)cc1F (stereo unspecified),?,-22.5%,7.6%,2.4%,48.3,.
Cc1cccc(C(=O)Nc2sc(C(=O)N3CCCC3)c(C)c2C#N)c1,?,?,-0.1%,3.2%,-17.0,-20.8%
SMILES,TDP1 cell noCPT,DT40 TDP1 CPT,HT1080 IDH1KD tx,HT1080-NT tox,IL1B secr inh,ELG1 repair inh
S=C(c1ccc(Br)cc1)N1CCCC1,-9.7%,3.5%,-1.2%,2.3%,-15.2,9.7%
CC(/C=N/NC(=O)c1ccccc1F)=C\c1ccccc1,?,-18.6%,-20.8%,-13.0%,-10.8,?
NC(=O)c1ccc(-n2nnnc2SCC(=O)Nc2ccccc2)cc1,-16.3%,-1.9%,0.5%,-0.8%,-10.3,-5.2%
COc1ccc(-c2cc(C(=O)N/N=C(\C)c3cccnc3)c3ccccc3n2)cc1,?,?,-26.4%,-21.6%,-1.2,?
C/C(=N\NC(=O)c1cc(C2CC2)nc2ccccc12)c1ccc(O)cc1O,5.17µM*,6.51µM*,4.61µM*,?,147.1,?
Cc1ccc(S(=O)(=O)N2CCCCC2CCNC(=O)C(=O)NCc2cccnc2)cc1 (stereo unspecified),18.4µM*,20.6µM*,?,?,8.3,-20.0%
CC(C)(C)S(=O)N1Cc2cc(CO)ccc2[C@@H]1CCO (stereo partly specified),-16.6%,-18.8%,-0.1%,0.6%,19.4,.
COc1cc(/C=C/c2nc(C#N)c(N3CCCCC3)o2)cc(OC)c1OC,7.31µM*,8.2µM*,.,.,.,.
Cc1ccccc1CN(C)C(C)C(=O)Nc1ccccc1F (stereo unspecified),25.9µM*,?,-5.2%,-4.6%,-0.3,?
